An excerpt weighted towards active compounds, which were near 1.8% of everything screened.
GSTO1 counter: inhibitors of recombinant GSTO1, primary screen, counter-screen for RBBP9 inhibitor project, biochemical, fluorescence polarization. activity-based probe fluorescence polarization. inhibition, % at 5.96 µM. 300,000 compounds, 1.1% hits. AID 1974, 2009;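 active = inhibition above the campaign mean inhibition plus 3 SD, cut at about 35% in these data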
PAD4 inh: human PAD4 inhibitors, primary screen, biochemical, fluorescence polarization, 1536-well format | Protein-arginine deiminase type-4 (Homo sapiens), Q9UM07 | recombinant PAD4, RCA probe fluorescence polarization | AID 485272, 2010 | 330,000 compounds, 0.41% hits | inhibition, % at 6.36 µM;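 active = percent inhibition above a cutoff equal to the mean of all tested compounds plus 3 SD, cut at about 15% in these data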
Fam108B inh: mouse Fam108B serine hydrolase inhibitors, primary screen, counter-screen for RBBP9 inhibitor project, biochemical, fluorescence polarization. inhibition, % at 9.51 µM. 300,000 compounds, 0.33% hits. recombinant Fam108B, FP-Rh probe fluorescence polarization;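 active = inhibition above the screen mean inhibition plus 3 SD, computed separately per campaign, cut at about 18% in these data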;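 note: inhibitors lower polarization as less probe binds the enzyme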
PME-1 inh: PME-1 inhibitors via competitive probe labeling, primary screen, biochemical, fluorescence polarization, FP-Rh probe, HTS; AID 2130, 2009; recombinant PME-1; inhibition, % at 5.9 µM; 320,000 compounds, 0.53% hits;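 active = inhibition above the campaign mean of all compounds plus 3 SD, cut at about 26% in these data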;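 note: competitive labeling of PME-1 active site by serine hydrolase directed probe; inhibitors block probe labeling so polarization falls and inhibition rises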
Target sequence (Q9Y570 whole entry, looked up): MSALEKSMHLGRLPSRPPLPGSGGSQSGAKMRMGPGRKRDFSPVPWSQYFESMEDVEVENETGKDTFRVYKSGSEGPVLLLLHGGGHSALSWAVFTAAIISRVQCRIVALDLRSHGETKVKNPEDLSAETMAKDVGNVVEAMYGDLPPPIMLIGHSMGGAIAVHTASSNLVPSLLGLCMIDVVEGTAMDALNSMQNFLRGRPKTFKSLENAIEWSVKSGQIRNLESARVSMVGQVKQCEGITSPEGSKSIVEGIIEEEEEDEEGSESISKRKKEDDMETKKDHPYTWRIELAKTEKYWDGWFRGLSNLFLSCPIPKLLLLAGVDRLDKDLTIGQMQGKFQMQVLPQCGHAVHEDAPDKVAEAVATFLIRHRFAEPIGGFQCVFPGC
LYPLA2 counter: LYPLA2 inhibitors, primary screen, counter-screen for PME1 inhibitor project, biochemical, fluorescence polarization, FP-Rh probe ABPP; Acyl-protein thioesterase 2 (Homo sapiens), O95372; recombinant LYPLA2; inhibition, % at 5.9 µM; 320,000 compounds, 0.38% hits; AID 2177, 2009;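 active = inhibition above the screen-wide mean plus 3 SD, limit set per campaign, cut at about 26% in these data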
Target sequence (O95372 whole entry, looked up): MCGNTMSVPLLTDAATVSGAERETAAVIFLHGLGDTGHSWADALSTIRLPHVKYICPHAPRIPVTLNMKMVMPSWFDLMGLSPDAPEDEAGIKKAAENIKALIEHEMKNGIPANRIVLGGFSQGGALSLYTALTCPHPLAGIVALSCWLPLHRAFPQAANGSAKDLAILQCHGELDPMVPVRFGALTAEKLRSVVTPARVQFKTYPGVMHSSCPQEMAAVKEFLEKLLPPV
LYPLA1 counter: LYPLA1 inhibitors, primary screen, counter-screen for PME1 inhibitor project, biochemical, fluorescence polarization, FP-Rh probe ABPP | recombinant LYPLA1 | AID 2174, 2009 | inhibition, % at 5.9 µM | 320,000 compounds, 0.16% hits | Acyl-protein thioesterase 1 (Homo sapiens), O75608;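 active = inhibition above the mean of all tested compounds plus 3 SD, set per campaign, cut at about 14% in these data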;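 note: inhibitors block serine hydrolase probe labeling of LYPLA1 so polarization falls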
GSTO1 inh conf: GSTO1 inhibitor hit confirmation, counter-screen for RBBP9 inhibitor project, biochemical, fluorescence polarization, triplicate; 2,400 compounds, 54% hits; shares compounds with GSTO1 counter; recombinant GSTO1, probe fluorescence polarization; inhibition, % at 5.96 µM;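 active = inhibition above the primary screen's cutoff, its mean inhibition plus 3 SD, cut at about 35% in these data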;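 note: loss of polarization as inhibitors block binding of rhodamine sulfonate ester activity probe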
GSTO1 ABPP inh: inhibitors of purified human GSTO1, late-stage follow-up, biochemical, gel ABPP, SE-Rh probe, percent inhibition; 130 compounds, 30% hits; inhibition, % at 1 µM; recombinant GSTO1, gel ABPP SE-Rh probe fluorescence; shares compounds with GSTO1 counter;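 active = inhibition of the enzyme GSTO1 above about 75%, limit read from the data; inactive = inhibition below that limit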
Each line names hits and unclear results; the compound was inactive in the other large screens (follow-up assays come after a bar, where shown).

COc1cccc(-n2nnc3c(=O)n(CC(=O)N4CCC(Cc5ccccc5)CC4)cnc32)c1	GSTO1 counter 39 | GSTO1 inh conf inactive
CC(C)CCn1c(=O)c2ccccc2n2c(CCl)nnc12	GSTO1 counter 81.4 | GSTO1 inh conf 95.3 | GSTO1 ABPP inh 81.0
CCOC(=O)[C@@H]1[C@H]2COc3ccc(Br)cc3[C@H]2N2C(=O)N(c3ccc(C(F)(F)F)cc3)C(=O)[C@]12C	none (no result: GSTO1 counter, Fam108B inh, PME-1 inh, LYPLA2 counter, LYPLA1 counter)
O=C(c1cc2c(s1)CCCCC2)N1CCN(c2ncccn2)CC1	none
CN(C)CCCO[C@@H]1[C@H]2OC(C)(C)O[C@H]2O[C@@H]1[C@H](O)CO	none
Cc1cc(Br)ccc1NC(=O)CNC(=O)c1cnn(C)c1	none (no result: GSTO1 counter, Fam108B inh)
CC1(C)Cc2ccccc2C2=NNC(=O)C2=N1	GSTO1 counter 56 | GSTO1 inh conf 82
Cc1ccc(NC2CCCN(C(=O)c3cn(C)c4ccccc34)C2)cc1C (centres undefined)	none
Cc1ccc(CNC(=O)CCCn2nc(C)n3ccnc3c2=O)cc1	none
O=S(=O)(c1ccccc1)N(CC1CO1)c1cc(Cl)ccc1Cl (centres undefined)	GSTO1 counter 92.1 | GSTO1 inh conf 94.0 | GSTO1 ABPP inh inactive
O=c1[nH]cc(S(=O)(=O)N2CCCc3ccccc32)c(=O)[nH]1	none
CC(C)(C)c1cc[n+](C2=C([O-])c3ccccc3C(=O)/C2=N\S(=O)(=O)c2cccs2)cc1	GSTO1 counter 80 | GSTO1 inh conf 89
CN1c2ccccc2C(C)(C)C12CC(CCl)=NO2 (centres undefined)	GSTO1 counter 46 | GSTO1 inh conf 96 | GSTO1 ABPP inh inactive
CCc1cc[n+](-c2nc3ccccc3nc2C(=C=[N-])C#N)cc1	GSTO1 counter 62.8 | GSTO1 inh conf inactive
COc1ccc2c(c1)CCN(C(=O)CCl)C2C1C(=O)CCCC1=O (centres undefined)	GSTO1 counter 40 | GSTO1 inh conf 81 | GSTO1 ABPP inh inactive
CC(CCc1ccccc1)NC(=O)COC(=O)C1CCC(C(C)(C)C)CC1 (centres undefined)	GSTO1 counter 41.7 | GSTO1 inh conf inactive
Cc1cc(O)c(C(C)C)cc1N=Cc1ccccc1O	GSTO1 counter 54 | GSTO1 inh conf inactive
CC(=O)NCCC(=O)Nc1cc(S(=O)(=O)N2CCCCC2)ccc1Oc1ccccc1	none
CN(C)S(=O)(=O)c1ccc(NC(=O)CCNC(=O)c2ccco2)cc1	none
COc1cc(CN(C2CC2)S(=O)(=O)c2ccccc2Br)cc(OC)c1	none (no result: GSTO1 counter, Fam108B inh, PME-1 inh, LYPLA2 counter, LYPLA1 counter)
COc1ccccc1NC(=O)c1cc(S(=O)(=O)NCc2ccccc2)ccc1F	none
CCc1ccccc1NC(=O)CN1CCN(C(=O)C2CCN(C(=O)/C=C/c3ccccc3)CC2)CC1	none (no result: GSTO1 counter, Fam108B inh)
CC(C)NC(=O)CN1CCN(C(=O)CCl)CC1	GSTO1 counter 37.9 | GSTO1 inh conf 57.9 | GSTO1 ABPP inh inactive
O=C1/C(=N\S(=O)(=O)c2cccs2)C([n+]2ccccc2)=C([O-])c2ccccc21	GSTO1 counter 92 | GSTO1 inh conf 86
CCCCn1c(N)c(N(CC)C(=O)C2CCN(C(=O)c3ccccc3C)CC2)c(=O)[nH]c1=O	none (no result: GSTO1 counter, Fam108B inh)
COc1ccc(N(CC2CO2)S(=O)(=O)c2ccccc2)cc1 (centres undefined)	GSTO1 counter 70.0 | GSTO1 inh conf 85.5 | GSTO1 ABPP inh inactive
O=C1C(=O)N(CCS(=O)(=O)c2ccccc2)c2ccc(Cl)cc21	GSTO1 counter 43.5 | GSTO1 inh conf inactive
COc1cccc(NS(=O)(=O)c2ccc3c(c2)CCCN3C(C)=O)c1	none
O=c1[nH]c(=O)n(C2CCCCCC2)c(O)c1C=NCc1ccc(F)cc1	none
CC(=NCCCn1ccnc1)c1c(-c2ccccc2)[nH]n(-c2nc3ccccc3s2)c1=O	GSTO1 counter 57 | GSTO1 inh conf inactive
N#CC(C#SN)=C1CCCCC1	GSTO1 counter 51.6 | GSTO1 inh conf inactive
COc1ccc(CCn2c(N)c(C(=O)NCc3ccco3)c3nc4ccccc4nc32)cc1	none
CC(=O)Nc1ccc(Sc2ccccc2C(=O)O)cn1	GSTO1 counter 44.3 | GSTO1 inh conf inactive
Cc1cccc(C)c1NC(=O)CN1C(=O)S/C(=C\c2cccn2-c2cccc(C(=O)O)c2)C1=O	none
COc1ccc(C2=CC3=C(Br)C(=O)C(C)(OC(=O)C4CCCC4)C(=O)C3=CO2)cc1 (centres undefined)	GSTO1 counter 39 | GSTO1 inh conf inactive
COc1ccc2c(c1OC)C(=O)N1C2SC(C)(C)[C@H]1C(=O)NC1CC1 (some centres undefined)	none
COC(=O)c1c([N+](=O)[O-])c(OC)c(OC)c(OC)c1[N+](=O)[O-]	GSTO1 counter 39 | GSTO1 inh conf 54
CS(=O)(=O)c1ccc2c(c1)sc1nc(=O)c(/C=C3/C=CC(=O)C(O)=C3)c(N)n12	GSTO1 counter 43.6 | GSTO1 inh conf inactive
CCOc1ccccc1NC(=O)COc1ccc2ccc(=O)oc2c1	none
CCCC(=O)Nc1ccc(C(=O)NNC(=S)NC(=O)c2cccs2)cc1	none
C/C(=N\Nc1ccc(S(=O)(=O)Nc2ccccc2)cc1[N+](=O)[O-])c1ccncc1	none
CC(OC(=O)Cc1c(F)cccc1Cl)C(=O)NC1CCCCC1C (centres undefined)	none (no result: GSTO1 counter, Fam108B inh)
O=C1C(Cl)=C(NS(=O)(=O)c2ccc([N+](=O)[O-])cc2)C(=O)c2ccccc21	GSTO1 counter 100 | GSTO1 inh conf 88
O=C(NNC(=O)c1ccccc1O)c1ccc(NS(=O)(=O)c2ccc(F)cc2)cc1	GSTO1 counter 48 | GSTO1 inh conf inactive
O=C(CNC(=O)c1ccccc1)NCCc1ccc(O)c(O)c1	GSTO1 counter 75 | GSTO1 inh conf inactive
CCCCC[n+]1ccn(C2=C([O-])c3ccccc3C(=O)/C2=N\S(=O)(=O)c2ccc(Cl)cc2)c1	GSTO1 counter 65.6 | GSTO1 inh conf inactive
Cc1cc(O)c(-c2cc(O)c(C)cc2O)cc1O	GSTO1 counter 82.1 | GSTO1 inh conf inactive
COCCN=c1scc(-c2ccco2)n1/N=C/c1ccc(O)c(O)c1O	GSTO1 counter 69 | GSTO1 inh conf inactive
CCOc1ccc(-c2nc(CCl)cs2)cc1	GSTO1 counter 79 | GSTO1 inh conf 93 | GSTO1 ABPP inh inactive
CC(=O)NC12CC3CC(C1)CC(C(=O)Nc1nc4ccc(S(C)(=O)=O)cc4s1)(C3)C2	none
